In publication PMC4336329 (PLoS ONE, 2015):
The campaign covered roughly 310,000 compounds. About 14,000 (4.5%) showed an effect of 50% or more. The effect is printed as a negative number. The sample as a whole holds a higher share of strong results than the screen did.

Each compound was assayed against human ether-à-go-go-related gene (hERG) potassium channel (human, UniProt Q12809) (assay: primary screen, population patch clamp on CHO cells stably expressing hERG; higher = less effect of the substance).
Chain of human ether-à-go-go-related gene (hERG) potassium channel (Q12809 whole entry, looked up): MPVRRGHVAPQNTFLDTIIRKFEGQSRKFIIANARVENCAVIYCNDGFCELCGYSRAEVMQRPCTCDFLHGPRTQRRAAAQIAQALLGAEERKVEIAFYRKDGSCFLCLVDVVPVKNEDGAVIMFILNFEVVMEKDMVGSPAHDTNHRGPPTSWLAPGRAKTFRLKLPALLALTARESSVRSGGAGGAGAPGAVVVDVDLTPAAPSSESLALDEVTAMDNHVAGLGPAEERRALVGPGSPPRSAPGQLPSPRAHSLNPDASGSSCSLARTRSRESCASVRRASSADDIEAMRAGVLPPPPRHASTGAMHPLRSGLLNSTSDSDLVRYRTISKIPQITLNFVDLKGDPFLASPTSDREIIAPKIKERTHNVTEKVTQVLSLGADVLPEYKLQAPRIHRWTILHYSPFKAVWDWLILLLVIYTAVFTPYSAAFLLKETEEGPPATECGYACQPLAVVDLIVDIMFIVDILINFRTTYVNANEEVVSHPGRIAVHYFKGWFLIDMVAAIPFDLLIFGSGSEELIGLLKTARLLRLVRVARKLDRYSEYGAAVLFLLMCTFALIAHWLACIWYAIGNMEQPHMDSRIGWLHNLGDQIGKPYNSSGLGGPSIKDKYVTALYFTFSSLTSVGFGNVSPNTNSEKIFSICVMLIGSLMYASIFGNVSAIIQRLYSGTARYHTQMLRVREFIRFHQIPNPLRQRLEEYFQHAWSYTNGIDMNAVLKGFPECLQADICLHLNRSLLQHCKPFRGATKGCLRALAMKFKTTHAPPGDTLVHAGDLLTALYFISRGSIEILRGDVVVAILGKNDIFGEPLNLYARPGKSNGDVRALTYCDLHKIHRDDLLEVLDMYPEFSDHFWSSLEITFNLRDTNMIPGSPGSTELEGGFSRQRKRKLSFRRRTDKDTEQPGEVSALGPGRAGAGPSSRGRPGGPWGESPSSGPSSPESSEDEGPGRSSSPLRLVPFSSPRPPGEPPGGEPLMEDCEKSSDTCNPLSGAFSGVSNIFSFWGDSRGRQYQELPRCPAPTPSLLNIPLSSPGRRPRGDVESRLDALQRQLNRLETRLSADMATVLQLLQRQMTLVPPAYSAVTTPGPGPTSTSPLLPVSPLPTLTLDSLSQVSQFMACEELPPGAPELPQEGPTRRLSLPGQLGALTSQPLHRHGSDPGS
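Further: peak tail current of the secondary pulse compared with the same well before compound.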

| Structure (SMILES) | hERG current change (%, negative = inhibition) at 10uM |
| --- | --- |
| COc1ccc(NC(=S)N(CCCN2CCCC(C)C2)Cc2cccs2)cc1 (stereo not drawn) | -68.9% |
| CCN(CC(=O)NCc1cccs1)C(=O)CCc1c[nH]c2ccccc12 | -17.6% |
| Cc1cc(C)c(S(=O)(=O)Nc2ncn[nH]2)cc1C | 42.8% |
| CCCCOc1ccc(NS(=O)(=O)c2ccc(-n3cnnn3)cc2)cc1 | -3.42% |
| COc1ccc(C(C)(C)C)cc1NC(=S)NCCN1CCOCC1 | 1.38% |
| CC1(c2ccccc2)NC(=O)N(CC(=O)Nc2nnc(C3CC3)s2)C1=O (stereo not drawn) | 12.1% |
| CCn1c(SCC(=O)Nc2nc(-c3ccccc3)cs2)nnc1-c1ccccc1 | -66.6% |
| Cc1ccc(S(=O)(=O)N(Cc2ccccc2)c2ccccc2C(=O)NCc2cccnc2)cc1 | -33.2% |
| CN(Cc1cc2ccccc2[nH]c1=O)C(=O)C1CCCCC1 | -71.6% |
| Cc1ccc2cc3cc(C(=O)NCCC(C)C)oc3nc2c1 | 8.43% |
| COc1ccc(C(CNC(=O)c2oc3cc(C)c(Cl)cc3c2C)N2CCCCC2)cc1 (stereo not drawn) | 16.3% |
| O=[N+]([O-])c1cc(S(=O)(=O)C(F)(F)F)ccc1NCC1CCCO1 (stereo not drawn) | 16.5% |
| O=C(Nc1cccc(Cl)c1N1CCOCC1)c1ccco1 | -8.08% |
| O=C(c1ccc(S(=O)(=O)N2CCOCC2)cc1)N1CCN(c2ccc(F)cc2)CC1 | -5.3% |
| Cc1ccc(NC(=O)CN(C)C(=O)c2ccc(Cl)c([N+](=O)[O-])c2)cc1 | -52.1% |
| Cc1ccc(NC(=O)C(C)OC(=O)CCNS(=O)(=O)c2ccc(C)cc2)cc1 (stereo not drawn) | -16.5% |
| COc1cc(CC(=O)OCC(=O)c2ccc3c(c2)OCCO3)cc(OC)c1OC | -58.6% |
| Cc1ccc(C)c(S(=O)(=O)N2CCN(CC(=O)NC(=O)NCc3ccccc3)CC2)c1 | -9.97% |
| O=C(NCCc1ccc(Cl)cc1)C1CCN(c2cnccn2)CC1 | -35.3% |
| Cc1cc(C)n2cc(CSCc3ccccc3)nc2n1 | -36.9% |
| O=C(NCCO)c1cc2ccccc2c(=O)s1 | 6.96% |

| Structure (SMILES) | hERG current change (%, negative = inhibition) at 10uM |
| --- | --- |
| Cc1c(-c2cccc(NC(=O)c3ccco3)c2)nc2ncccn12 | -13.3% |
| CCOC(=O)C1(CCc2ccccc2)CCN(C(C)CSC)CC1 (stereo not drawn) | -66.6% |
| O=C(CCNS(=O)(=O)/C=C/c1ccccc1)NCCc1c[nH]c2ccccc12 | 3.88% |
| Cc1ccc(CN2CCN(/N=C/c3cccnc3)CC2)c(C)c1 | -47.5% |
| Cc1ccc(S(=O)(=O)NCc2ccc(C(=O)NCCCN3CCC(Cc4ccccc4)CC3)cc2)cc1 | -80.6% |
| CCCCOc1ccc(C(=O)N2CCC(C)CC2)cc1 | -9.48% |
| CCOc1cc(/C=C/c2ccc3cccc([N+](=O)[O-])c3n2)ccc1OCC(=O)N(C)C | -33.4% |
| CCCCC(NC(=O)c1cccc(Br)c1)C(=O)O (stereo not drawn) | 9.42% |
| CC(C)(Oc1ccc(CCNC(=O)c2ccc(-c3ccccc3)o2)cc1)C(=O)O | 14% |
| Cc1ccc(F)c(NC(=O)C2CCCCC2C(=O)O)c1 (stereo not drawn) | 8.23% |
| CN(C)c1nc(NCc2ccccc2)nc(SCC(N)=O)n1 | 7.76% |
| COc1ccccc1C(=O)OCC(=O)Nc1ccc(Cl)cn1 | 10.1% |
| COc1ccc(N2CC(C(=O)N3CCN(C)CC3)CC2=O)cc1 (stereo not drawn) | 15.4% |
| COc1ccc(Cc2nc3ccc(C(=O)N(C)CCCN4CCOCC4)cc3o2)cc1 | 10% |
| COc1ccc(C(=O)Nc2ccnn2C2CCN(CCC(C)c3ccc(C)o3)CC2)cc1 (stereo not drawn) | -67% |
| CCOC(=O)C1CCCN(C(=O)c2cc(-c3ccc(F)cc3)nc3ccccc23)C1 (stereo not drawn) | -33.8% |
| Cc1ccc(Cl)cc1N1CCN(C(=O)C2(S(=O)(=O)c3ccc(Cl)cc3)CC2)CC1 | -6.38% |
| Cc1cc(C)cc(NC(=O)COC(=O)CCCC2=NS(=O)(=O)c3ccccc3N2)c1 | -55.9% |
| O=C(Nc1nnc(SCc2ccc(F)cc2)s1)C1Cc2ccccc2CN1C(=O)c1ccco1 (stereo not drawn) | -6.55% |
| CN(C)CC/C=C1\c2ccccc2Sc2cc(F)c(Cl)cc21.Cl | 7.2% |
| Oc1cccc(C=NCc2ccccc2)c1 | 8.22% |

| Structure (SMILES) | hERG current change (%, negative = inhibition) at 10uM |
| --- | --- |
| CNc1oc(-c2cccs2)nc1S(=O)(=O)c1ccccc1 | -18.7% |
| C=C(C)Cn1c(N2CC(C)CC(C)C2)nc2c1c(=O)[nH]c(=O)n2C (stereo not drawn) | 2.46% |
| COc1ccc(C2NC(c3ccc(OC)cc3)C([N+](=O)[O-])C(C)(C)C2[N+](=O)[O-])cc1 (stereo not drawn) | 41.2% |
| N/C(=N\OC(=O)N1c2ccccc2Sc2ccccc21)c1ccc(Br)cc1 | 5.79% |
| COc1ccc2c(c1)C(c1ccc([N+](=O)[O-])cc1)=NNC(c1ccco1)=N2 | -60% |
| O=C(Nc1nnc(-c2ccc(Br)cc2)o1)C1=COCCO1 | 3.07% |
| COc1ccccc1C(=O)Nc1ccccc1N1CCOCC1 | -6.98% |
| Cc1ccc(N2CC(NC(=O)C(=O)c3c(C)[nH]c4ccccc34)CC2=O)cc1 (stereo not drawn) | -47.8% |
| Nc1nc(CSCCO)nc(Nc2ccccc2)n1 | 9.39% |
| O=c1cc(CSc2nc3cc(Cl)ccc3o2)nc2sccn12 | 10.4% |
| O=C(NCC(c1ccco1)N1CCc2ccccc2C1)c1cccc(Br)c1 (stereo not drawn) | -5.34% |
| Cc1ccc(CN2CCC(CNC(=O)Nc3ccccc3F)CC2)cc1 | -69.7% |
| CCOc1ccc2nc(C(=O)N3CCCC(C)C3)sc2c1 (stereo not drawn) | -2.28% |
| COC(=O)c1ccc(N2CCN(CCNC(=O)Nc3ccc(OC)cc3)CC2)cc1 | -0.192% |
| CCCn1cc(CN2CCC(C(=O)Nc3cccc(-c4cscn4)c3)CC2)c(C)n1 | -45.3% |
| Fc1ccc2nc(N3CCCCC3)sc2c1 | 5.89% |
| COc1ccc(S(=O)(=O)N2CCCN(CC(=O)Nc3ccc4c(c3)OCO4)CC2)cc1 | -61.5% |
| CN(c1ccccc1)C(c1ccc(F)cc1)c1nnnn1CC1CCCO1.Cl (stereo not drawn) | -14.1% |
| CC(=O)c1c(COC(=O)c2cccc(C)c2)nc2ccccc2[n+]1[O-] | -1.95% |
| COc1ccc(-c2cn(-c3ccc(SC(F)F)cc3)c3[n+]2CCC3)cc1OC.[Br-] | -62.4% |
| CCOc1ccc(C(=O)CCC(=O)N(CC)CC(=O)Nc2c(F)cccc2F)cc1 | -25.6% |

| Structure (SMILES) | hERG current change (%, negative = inhibition) at 10uM |
| --- | --- |
| O=C(c1ccc(-n2cccn2)cc1)N1CCN(c2ncccc2C(F)(F)F)CC1 | -60.4% |
| Cl.Oc1cccc(C(O)CNCc2ccc(OCc3ccc(Cl)cc3Cl)cc2)c1 (stereo not drawn) | 7.89% |
| O=C(NCCc1ccccn1)c1ccc(OC2CCN(Cc3ccccn3)CC2)cc1 | 2.88% |
| Nc1nonc1C(=O)NCCNC(=O)c1ccccc1F | 4.12% |
| NS(=O)(=O)c1ccc(-c2cccc(/C=C3\SC(=O)NC3=O)c2)cc1 | 7.87% |
| COc1cccc(C(=O)N2CCN(Cc3ccc(OC)cc3OC)CC2)c1.O=C(O)C(=O)O | -38.9% |
| O=C(OCc1cccc([N+](=O)[O-])c1)c1cc2ccccc2oc1=O | 20.7% |
| CC[C@@]12C(=O)N(c3cccc(F)c3)C(=O)N1[C@H](c1cccc(C)c1)[C@@H]1C(=O)N(Cc3ccccc3)C(=O)[C@@H]12 | 0.427% |
| Cn1c(CN2CCCC2)nc2cc(NC(=O)COc3ccc(Cl)cc3)ccc21 | -69.2% |
| COc1ccc(C(=O)OCn2nnc3ccccc3c2=O)cc1OC | 8.71% |
| CCc1ccc(NC(=O)Nn2cnnc2)cc1 | 23.7% |
| COc1cc(CN2CCN(C(c3ccccc3)c3ccccc3)CC2)cc(OC)c1OC.O=C(O)C(=O)O | -17.2% |
| Cc1ccc(-c2cc(-c3ccccc3Cl)c(C#N)c(N)n2)o1 | 3.05% |
| CC(=O)NCCc1nc2cc(NC(=O)Nc3ccccc3)ccc2n1C | -53.8% |
| Cc1csc(NC(=O)c2cccs2)n1 | -1.76% |
| COc1ccc(C(CC(=O)O)NC(=O)COc2cc(C)ccc2C)cc1OC (stereo not drawn) | 21.2% |
| CN1CCN(Cc2nc3ccccc3c(=O)n2Cc2nc(-c3ccc4ccccc4c3)cs2)CC1 | -6.55% |
| CN(C)CCCn1c(SCC(=O)N2CC(=O)Nc3ccccc32)nc2ccccc2c1=O | -17.6% |
| O=C(NC(=S)NC1CCCCCCCCCCC1)c1cccnc1 | -4.46% |
| O=c1[nH]n2cc(-n3cc([N+](=O)[O-])cn3)cnc2c1Br | 10.6% |
| CCOC(=O)CNC(=O)CNC(=O)c1nn(-c2ccc(OC)c(Cl)c2)c(=O)c2ccccc12 | 2.21% |
